Measured values reported in PubChem BioAssay AID2540 (Sanford-Burnham Center for Chemical Genomics, 2010).
Out of some 330,000 compounds screened, about 4,100 (1.2%) were called active. Cut-off read from the data, not from the text of the source: active = inhibition above about 50%; inactive = the rest. The entries come from a sample that favours actives as a whole.

What follows are compounds tested against Sentrin-specific protease 8 (Homo sapiens) (UniProt Q96LD8) (assay: blockers of human SENP8 peptidase activity – biochemical, luminescence, primary screen (AID 2540)). Conditions: purified SENP8, Z-RLRGG-aminoluciferin cleavage, at 10 µM, stronger effect = higher value.
Sentrin-specific protease 8 (Homo sapiens), sequence (Q96LD8 whole entry, looked up): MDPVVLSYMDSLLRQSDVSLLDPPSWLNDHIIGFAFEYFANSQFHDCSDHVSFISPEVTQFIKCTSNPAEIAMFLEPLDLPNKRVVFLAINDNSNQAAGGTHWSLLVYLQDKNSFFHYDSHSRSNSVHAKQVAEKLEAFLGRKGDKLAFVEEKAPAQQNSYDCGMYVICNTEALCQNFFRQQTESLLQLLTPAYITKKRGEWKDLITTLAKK

Question: With `O=C(Nc1c2c(nn1-c1ccc(F)cc1)CS(=O)C2)C12CC3CC(CC(C3)C1)C2` (configuration not stated) as the compound, how does the inhibition read?
Answer: -3.44% (inactive)

Question: `COc1ccc(Nc2nc(-c3ccccc3)cs2)cc1` was tested. Which inhibition did it give?
Answer: 82.8% (active)

Question: How did the inhibition turn out when `Cc1ccc(-n2nc3ccc(NC(=O)/C=C/c4ccco4)cc3n2)cc1C` was run?
Answer: 15.4% (inactive)

Question: For `Fc1ccc2nc(N3CCCCC3)sc2c1`, which inhibition is on record?
Answer: 72.2% (active)

Question: Which inhibition does the source give for `O=C(NCCc1ccc(Cl)cc1Cl)c1cc([N+](=O)[O-])c[nH]c1=O` here?
Answer: 4.55% (inactive)

Question: Which inhibition does the source give for `COc1ccc(C(=O)O/N=C(\N)c2ccccn2)cc1[N+](=O)[O-]` here?
Answer: -12% (inactive)

Question: With `COc1ccc(OCC(=O)NCCS(=O)(=O)N2CCN(c3ccc(F)cc3)CC2)cc1` as the compound, how does the inhibition read?
Answer: 1.89% (inactive)

Question: How did the inhibition turn out when `CCOC(=O)C1CCN(S(=O)(=O)c2ccc3c(c2)N(C)C(=O)CC(=O)N3C)CC1` was run?
Answer: 2.4% (inactive)

Question: `COC(=O)c1ccc(Sc2ccc(F)cc2)c(N)c1` was tested. Which inhibition did it give?
Answer: -1.32% (inactive)

Question: With `COc1ccc(NS(=O)(=O)c2cc(C(=O)Nc3ccccc3C(=O)O)ccc2C)cc1` as the compound, how does the inhibition read?
Answer: -12.1% (inactive)

Question: `NC(=O)c1ccc(Nc2ccc3c(c2)CCC3)c([N+](=O)[O-])c1` was tested. Which inhibition did it give?
Answer: -12.7% (inactive)

Question: With `O=C(Nc1nnc(S(=O)(=O)N2CCOCC2)s1)c1cccc(Br)c1` as the compound, how does the inhibition read?
Answer: 6.23% (inactive)

Question: Which inhibition does the source give for `CNC(=S)Nc1ccc([N+](=O)[O-])cc1` here?
Answer: -4.02% (inactive)

Question: Which inhibition does the source give for `Cc1c(CC(=O)NCC(=O)NCC(=O)O)c(=O)oc2cc3oc4c(c3cc12)CCCC4` here?
Answer: -13.4% (inactive)

Question: With `COc1cc(SC)ccc1C(=O)Nc1cc(C)ccn1` as the compound, how does the inhibition read?
Answer: 39% (inactive)

Question: `Clc1ccc2c(c1)C1=C(C(c3ccncc3)O2)C(c2ccc(Br)cc2)n2ncnc2N1` (configuration not stated) was tested. Which inhibition did it give?
Answer: -1.86% (inactive)

Question: For `CC(C)(C)c1cc(NC(=O)NN2CCOCC2)nn1-c1c(Cl)cc(Cl)cc1Cl`, which inhibition is on record?
Answer: 1.46% (inactive)

Question: Which inhibition does the source give for `Cc1nn(-c2ccccc2)c2c1C(=O)NC(=O)C(C)(C)C2` here?
Answer: 4.21% (inactive)

Question: With `Cc1nc(COc2cc3oc(=O)cc(C)c3cc2Cl)cs1` as the compound, how does the inhibition read?
Answer: -13.3% (inactive)

Question: How did the inhibition turn out when `O=C(Nc1ccc(C(=O)O)c(O)c1)c1ccccc1` was run?
Answer: 76.3% (active)

Question: For `Cc1ccc(N2CC(C(=O)Nc3cc(Cl)ccc3-n3cncn3)CC2=O)cc1` (configuration not stated), which inhibition is on record?
Answer: 10.6% (inactive)

Question: Which inhibition does the source give for `O=c1c(-c2ccccc2)cnc2n1CCS2` here?
Answer: 6.64% (inactive)

Question: How did the inhibition turn out when `O=C(Nc1cccnc1Cl)c1cc(-c2ccccc2O)on1` was run?
Answer: -7.17% (inactive)

Question: Which inhibition does the source give for `CC1=C2C(=O)OC(c3ccoc3)C2(C)CCC1` (configuration not stated) here?
Answer: -1.03% (inactive)

Question: How did the inhibition turn out when `Nc1ccc(-c2nnc(-c3ccccc3)o2)cc1` was run?
Answer: 40% (inactive)

Question: How did the inhibition turn out when `Clc1ccc(Nc2ccc3ccccc3n2)cc1` was run?
Answer: 82.3% (active)

Question: `COc1ccc(C(=O)OCC(=O)Nc2ccc3[nH]c(=O)[nH]c3c2)c(OC)c1OC` was tested. Which inhibition did it give?
Answer: 2.13% (inactive)

Question: With `COc1ccccc1N=C(C)C1=C(O)COC1=O` as the compound, how does the inhibition read?
Answer: -4.5% (inactive)

Question: How did the inhibition turn out when `O=C(/C=C/NNC(=O)c1cccc(Br)c1)c1ccccc1` was run?
Answer: -1.09% (inactive)

Question: How did the inhibition turn out when `Cc1nc(NC(=O)c2ccc3c(c2)OCCO3)ccc1Br` was run?
Answer: 74.8% (active)

Question: `CCOc1ccc(S(=O)(=O)N/N=C(\C)c2ccc(Cl)c(Cl)c2Cl)cc1` was tested. Which inhibition did it give?
Answer: 1.79% (inactive)

Question: Which inhibition does the source give for `Cc1cccc(NC(=O)Cc2ccc(Br)cc2)n1` here?
Answer: -12.8% (inactive)

Question: `Cc1ccc(-c2cn(S(=O)(=O)c3cccc([N+](=O)[O-])c3)nc2N)cc1` was tested. Which inhibition did it give?
Answer: -7.7% (inactive)

Question: With `CCOc1ccccc1OCCCNCc1ccccc1` as the compound, how does the inhibition read?
Answer: -6.65% (inactive)

Question: How did the inhibition turn out when `Cc1onc(C(=O)Nc2ccc3c(c2)OCO3)c1[N+](=O)[O-]` was run?
Answer: -9.15% (inactive)

Question: For `CC(C)NC(=S)NN=C1CCCCCCCCCCC1`, which inhibition is on record?
Answer: -4.77% (inactive)

Question: Which inhibition does the source give for `O=C1CC(c2ccccc2)=NN1c1ccc([N+](=O)[O-])cc1` here?
Answer: 81.8% (active)

Question: For `O=C(N/N=C/c1sc(N2CCCCC2)nc1-c1cccs1)c1cccnc1`, which inhibition is on record?
Answer: -8.56% (inactive)

Question: `CCOC(=O)N1CCN(c2c(NCCN3CCN(c4ccccc4F)CC3)c(=O)c2=O)CC1` was tested. Which inhibition did it give?
Answer: -9.98% (inactive)

Question: `Cc1cc(Nc2cc(N3CCN(C)CC3)nc(Sc3ccc(NC(=O)C4CC4)cc3)n2)n[nH]1` was tested. Which inhibition did it give?
Answer: -3.96% (inactive)

Question: Which inhibition does the source give for `CCc1ccc(NC(=O)N2CCc3ccccc3C2)cc1` here?
Answer: -3.45% (inactive)

Question: For `O=C1C2CCCN2C(=O)N1CCCCN1CCN(c2cccc(C(F)(F)F)c2)CC1` (configuration not stated), which inhibition is on record?
Answer: 11.4% (inactive)

Question: With `CCc1ccc2oc(-c3ccc(N)cc3)nc2c1` as the compound, how does the inhibition read?
Answer: 89.6% (active)

Question: `CC(C)c1c(C(=O)N/N=C/c2ccc(-c3ccccc3)cc2)nnn1-c1nonc1N` was tested. Which inhibition did it give?
Answer: 9.04% (inactive)

Question: Which inhibition does the source give for `COc1ccc(-c2csc(Nc3ccccn3)n2)cc1` here?
Answer: 85.4% (active)

Question: For `Oc1c(Cl)cc(Cl)c(Cl)c1Cc1c(O)c(Cl)cc(Cl)c1Cl`, which inhibition is on record?
Answer: 28.5% (inactive)

Question: For `CCNC(=S)N1CCN(CCN=CC2=C(O)CC(C)(C)CC2=O)CC1`, which inhibition is on record?
Answer: -4.68% (inactive)

Question: For `Clc1ccc(-n2nnnc2-c2cnc(-c3ccccn3)nc2-c2cccs2)cc1`, which inhibition is on record?
Answer: -4.12% (inactive)

Question: Which inhibition does the source give for `Cc1ccccc1N1CC(c2nc3ccccc3[nH]2)CC1=O` (configuration not stated) here?
Answer: 2.73% (inactive)

Question: How did the inhibition turn out when `O=C(Nc1ccccc1)c1ccc2c(c1)OCO2` was run?
Answer: 66.7% (active)

Question: `CSc1cccc(NC(=O)CSc2ccccc2)c1` was tested. Which inhibition did it give?
Answer: -14.5% (inactive)

Question: For `Cc1cccc(NC(=O)Nc2ccc3c(c2)OCO3)n1`, which inhibition is on record?
Answer: 13.3% (inactive)

Question: For `CCN1C(=NCc2ccc(OC)cc2)N[C@@H](CCc2ccccc2)[C@H](C(=O)NCc2ccc(OC)cc2)[C@H]1C`, which inhibition is on record?
Answer: -2.38% (inactive)

Question: `Cc1nn(C)cc1N1C(=O)c2cccc3c(N)ccc(c23)C1=O` was tested. Which inhibition did it give?
Answer: 0.391% (inactive)

Question: How did the inhibition turn out when `c1c2c(cc3sc(N4CCCCC4)nc13)OCCO2` was run?
Answer: 96.5% (active)

Question: For `Cc1ccc(-c2cc(N)on2)cc1`, which inhibition is on record?
Answer: -6.42% (inactive)

Question: With `Fc1ccc2nc(-c3ccccc3)nc(SCc3nnc(-c4ccccc4)o3)c2c1` as the compound, how does the inhibition read?
Answer: 9.5% (inactive)

Question: `CCN1CC=C2C(C#N)=C(N)C(C#N)(C#N)[C@H](c3ccoc3)[C@H]2C1` was tested. Which inhibition did it give?
Answer: 50.7% (active)

Question: How did the inhibition turn out when `COc1cc(N=Cc2c(O)c3ccccc3oc2=O)c(OC)cc1Cl` was run?
Answer: 20% (inactive)

Question: For `CCC1Nc2ncnc(N3CCN(c4ccccc4)CC3)c2N(Cc2ccc(Cl)cc2)C1=O` (configuration not stated), which inhibition is on record?
Answer: -14% (inactive)

Question: How did the inhibition turn out when `CC1CN(C(=S)SCC(=O)c2ccccc2)CC(C)O1` (configuration not stated) was run?
Answer: 1.35% (inactive)

Question: Which inhibition does the source give for `CCOC(=O)c1cnc2[nH]c3ccccc3n2c1=O` here?
Answer: 78.1% (active)
